Measured values taken from PubChem BioAssay (EPA / NIEHS).
Results filed as inconclusive are left out. Activity calls are given as the source filed them. Rule for the calls, unless noted: active = hit-call score of the fitted dose curve at least 0.9, where 1 is the maximum; inactive = score below 0.9.

Columns and labels:
[1] = read-out: E-selectin (Homo sapiens) (UniProt P16581); assay: BSK_3C_Eselectin: BioMAP Diversity Plus: 3C Assay for Eselectin Biomarker Activity (AID 2283015); conditions: primary human endothelial cells (HUVEC); actives raise or lower the signal
In short: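 Endpoint derived by bidirectional fitting against DMSO vehicle; signal is ELISA-detected E-selectin from primary HUVEC at 24 h post-dosing, with parallel SRB staining (0.1% SRB, 560 nm) flagging cytotoxicity.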

[2] = read-out: Interleukin-1 alpha (IL1a), IL1A (gene 3552); assay: BSK_BE3C_IL1a: BioMAP Diversity Plus: BE3C Assay for Interleukin-1 alpha (IL1a) Biomarker Activity (AID 2283016); conditions: primary human bronchial epithelial cells; actives raise or lower the signal
In short: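 Signal from IL-1a ELISA, taken 24 h after chemical dosing of human bronchial epithelial cells, is compared with DMSO as baseline using bidirectional curve fitting.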

[3] = read-out: Monocyte Chemoattractant Protein-1 (MCP1), CCL2 (gene 6347); assay: BSK_3C_MCP1: BioMAP Diversity Plus: 3C Assay for Monocyte Chemoattractant Protein-1 (MCP1) Biomarker Activity (AID 2283017); conditions: primary human endothelial cells (HUVEC); actives raise or lower the signal
In short: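 Using human vascular primary endothelium, researchers measured MCP-1 by ELISA 24 h after treatment, with DMSO serving as negative control for bidirectional fitting.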

[4] = read-out: Monocyte Chemoattractant Protein-1 (MCP1), CCL2 (gene 6347); assay: BSK_4H_MCP1: BioMAP Diversity Plus: 4H Assay for Monocyte Chemoattractant Protein-1 (MCP1) Biomarker Activity (AID 2283018); conditions: primary human endothelial cells (HUVEC); actives raise or lower the signal
In short: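 Endothelial cells from umbilical vein were treated with test chemical, then after 24 h MCP-1 levels were quantified by ELISA; endpoint values came from bidirectional fitting with DMSO as baseline of activity.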

[5] = read-out: Human Leukocyte Antigen - DR isotype (HLADR), HLA-DRA (gene 3122); assay: BSK_3C_HLADR: BioMAP Diversity Plus: 3C Assay for Human Leukocyte Antigen - DR isotype (HLADR) Biomarker Activity (AID 2283019); conditions: primary human endothelial cells (HUVEC); actives raise or lower the signal
In short: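 Compound added to primary HUVEC cultures, 24 h incubation, then HLA-DR determined by ELISA; endpoint derived by bidirectional fitting relative to DMSO negative control.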

[6] = read-out: Interleukin-8 (IL8), CXCL8 (gene 3576); assay: BSK_3C_IL8: BioMAP Diversity Plus: 3C Assay for Interleukin-8 (IL8) Biomarker Activity (AID 2283020); conditions: primary human endothelial cells (HUVEC); actives raise or lower the signal
In short: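 Endothelial primary cells of human umbilical vein origin are dosed with chemical; after 24 h the IL-8 biomarker is measured by ELISA, and concentration–response is fitted in both directions versus DMSO.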

[7] = read-out: Monokine induced gamma interferon (MIG), CXCL9 (gene 4283); assay: BSK_3C_MIG: BioMAP Diversity Plus: 3C Assay for Monokine induced gamma interferon (MIG) Biomarker Activity (AID 2283021); conditions: primary human endothelial cells (HUVEC); actives raise or lower the signal;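 for AC50: MIG protein level measured by immunoassay in the treated endothelial cultures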
In short: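 Endothelial primary cells (human umbilical vein) are dosed with test chemical in the 3C system. MIG levels are measured by ELISA at 24 h and fitted in both directions relative to DMSO.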

[8] = BSK_3C_SRB: Viability Assessment in the BioMAP Diversity Plus: 3C Assay (AID 2283023); conditions: primary human endothelial cells (HUVEC);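 note: fitted both ways against DMSO so a hit may be signal rise or drop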
In short: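 Overt cytotoxicity is gauged in parallel confluent HUVEC cultures by SRB total-protein staining at the time of biomarker measurement, 24 h after dosing. Gain or loss of signal is fitted versus DMSO.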

[9] = read-out: Matrix Metallopeptidase 1 (MMP1), MMP1 (gene 4312); assay: BSK_BE3C_MMP1: BioMAP Diversity Plus: BE3C Assay for Matrix Metallopeptidase 1 (MMP1) Biomarker Activity (AID 2283024); conditions: primary human bronchial epithelial cells; actives raise or lower the signal
In short: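 MMP1 signal, measured by ELISA after a 24 h chemical exposure of human primary bronchial epithelial cells, is analysed with bidirectional fitting using DMSO as negative control.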

[10] = BSK_3C_Vis: BioMAP Diversity Plus: 3C Assay for Morphology Visualization (AID 2283025); conditions: primary human endothelial cells (HUVEC);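 note: fitted both ways so gain or loss versus DMSO counts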
In short: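 Morphology read by light microscopy serves as a background control for the multiplexed 3C assay in human umbilical vein endothelial cells, taken 24 h after dosing, with DMSO as the negative control and bidirectional curve fitting.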

[11] = read-out: Pselectin, SELP (gene 6403); assay: BSK_4H_Pselectin: BioMAP Diversity Plus: 4H Assay for Pselectin Biomarker Activity (AID 2283026); conditions: primary human endothelial cells (HUVEC); actives raise or lower the signal
In short: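 Endothelial primary cells (human umbilical vein) are dosed, incubated 24 h, and assayed for surface P-selectin by ELISA; responses in either direction are fitted relative to the DMSO negative control.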

[12] = BSK_4H_SRB: Viability Assessment in the BioMAP Diversity Plus: 4H Assay (AID 2283027); conditions: primary human endothelial cells (HUVEC);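 note: cells exposed to compound for 24 h before staining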;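 for AC50: curves fitted both ways versus DMSO so AC50 may be loss or gain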
In short: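 Cytotoxicity read-out in primary human endothelial cells: after 24 h compound exposure, cells were TCA-fixed (10%), stained with 0.1% SRB and absorbance taken at 560 nm. Values fitted in both directions relative to DMSO.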

[13] = BSK_BE3C_SRB: Viability Assessment in the BioMAP Diversity Plus: BE3C Assay (AID 2283028); conditions: primary human bronchial epithelial cells;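 for AC50: fitted both ways so AC50 may mark signal gain or loss versus DMSO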
In short: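 SRB total-protein staining (0.1%, after TCA fixation) of chemically dosed human bronchial epithelial primary cells at 24 h; DMSO serves as the negative control for bidirectional curve fitting.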

[14] = read-out: Thrombomodulin, THBD (gene 7056); assay: BSK_3C_Thrombomodulin: BioMAP Diversity Plus: 3C Assay for Thrombomodulin Biomarker Activity (AID 2283029); conditions: primary human endothelial cells (HUVEC); actives raise or lower the signal
In short: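 Endothelial cells from umbilical vein are dosed with test chemical and incubated 24 h. Thrombomodulin is then quantified by ELISA, with DMSO serving as negative control and activity baseline.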

[15] = read-out: Urokinase-type plasminogen activator receptor (uPAR), PLAUR (gene 5329); assay: BSK_4H_uPAR: BioMAP Diversity Plus: 4H Assay for Urokinase-type plasminogen activator receptor (uPAR) Biomarker Activity (AID 2283030); conditions: primary human endothelial cells (HUVEC); actives raise or lower the signal
In short: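 Endpoint derived via bidirectional curve fitting against DMSO baseline; readout was ELISA detection of uPAR on umbilical vein endothelial cells at 24 h post-treatment, with SRB-stained parallel cultures assessing cytotoxicity.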

[16] = molecular target: human Retinoid X Receptor beta (RXRb), RXRB (gene 6257) (UniProt P28702); assay: ATG_RXRb_TRANS: Attagene TRANS-FACTORIAL HepG2 Assay for human Retinoid X Receptor beta (RXRb) (AID 2283013; active = hit-call score of the fitted dose curve at least 0.9, where 1 is the maximum)
Chain of human Retinoid X Receptor beta (RXRb), RXRB (gene 6257) (P28702 whole entry, looked up, the tested form may be a part): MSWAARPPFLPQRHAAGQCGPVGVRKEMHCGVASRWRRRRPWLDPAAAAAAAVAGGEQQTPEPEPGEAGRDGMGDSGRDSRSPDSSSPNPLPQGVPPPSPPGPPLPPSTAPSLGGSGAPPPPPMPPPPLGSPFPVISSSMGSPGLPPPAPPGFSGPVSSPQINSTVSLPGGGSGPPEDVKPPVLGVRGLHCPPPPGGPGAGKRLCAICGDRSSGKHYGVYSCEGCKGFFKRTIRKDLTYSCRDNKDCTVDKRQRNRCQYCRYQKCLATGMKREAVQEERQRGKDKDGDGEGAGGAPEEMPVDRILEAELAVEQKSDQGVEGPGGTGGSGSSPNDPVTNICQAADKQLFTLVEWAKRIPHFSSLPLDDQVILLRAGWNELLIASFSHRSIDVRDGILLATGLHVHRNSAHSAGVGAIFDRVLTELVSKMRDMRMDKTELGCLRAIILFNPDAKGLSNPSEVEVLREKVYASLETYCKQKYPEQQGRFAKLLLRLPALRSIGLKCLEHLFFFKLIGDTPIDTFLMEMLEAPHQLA
In short: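 Chimeric receptor-Gal4 activity was assessed in transiently transfected human HepG2 cells after 24 h exposure. Transcripts from GAL4-UAS reporters were quantified by fluorescent RT-PCR and capillary electrophoresis, with DMSO as negative control and baseline.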

[17] = molecular target: human RAR-related Orphan Receptor gamma (RORg), RORC (gene 6097) (UniProt P51449); assay: ATG_RORg_TRANS: Attagene TRANS-FACTORIAL HepG2 Assay for human RAR-related Orphan Receptor gamma (RORg) (AID 2283011; active = hit-call score of the fitted dose curve at least 0.9, where 1 is the maximum)
Chain of human RAR-related Orphan Receptor gamma (RORg), RORC (gene 6097) (P51449 whole entry, looked up, the tested form may be a part): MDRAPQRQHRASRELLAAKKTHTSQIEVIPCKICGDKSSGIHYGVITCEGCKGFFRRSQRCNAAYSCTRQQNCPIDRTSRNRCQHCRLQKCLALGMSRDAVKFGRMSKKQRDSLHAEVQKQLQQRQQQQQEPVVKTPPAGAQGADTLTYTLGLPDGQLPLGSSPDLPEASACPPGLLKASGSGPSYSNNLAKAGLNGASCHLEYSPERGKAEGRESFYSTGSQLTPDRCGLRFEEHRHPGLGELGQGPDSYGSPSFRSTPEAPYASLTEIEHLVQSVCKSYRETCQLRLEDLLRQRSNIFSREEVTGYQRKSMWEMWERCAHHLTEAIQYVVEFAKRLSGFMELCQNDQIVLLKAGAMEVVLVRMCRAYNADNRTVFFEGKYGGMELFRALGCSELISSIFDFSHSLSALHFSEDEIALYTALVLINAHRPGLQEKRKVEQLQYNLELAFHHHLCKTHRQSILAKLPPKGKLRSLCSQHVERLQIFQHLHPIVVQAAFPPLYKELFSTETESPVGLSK
In short: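 Chimeric RORg-Gal4 transactivation in transfected HepG2; 24 h exposure; RT-PCR/capillary electrophoresis readout of reporter mRNA, DMSO baseline.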

[18] = molecular target: Retinoic acid receptor RXR-alpha (Homo sapiens) (UniProt P19793); assay: ATG_RXRa_TRANS: Attagene TRANS-FACTORIAL HepG2 Assay for human Retinoid X Receptor alpha (RXRa) (AID 2283012; active = hit-call score of the fitted dose curve at least 0.9, where 1 is the maximum)
Chain of Retinoic acid receptor RXR-alpha (Homo sapiens) (P19793 whole entry, looked up, the tested form may be a part): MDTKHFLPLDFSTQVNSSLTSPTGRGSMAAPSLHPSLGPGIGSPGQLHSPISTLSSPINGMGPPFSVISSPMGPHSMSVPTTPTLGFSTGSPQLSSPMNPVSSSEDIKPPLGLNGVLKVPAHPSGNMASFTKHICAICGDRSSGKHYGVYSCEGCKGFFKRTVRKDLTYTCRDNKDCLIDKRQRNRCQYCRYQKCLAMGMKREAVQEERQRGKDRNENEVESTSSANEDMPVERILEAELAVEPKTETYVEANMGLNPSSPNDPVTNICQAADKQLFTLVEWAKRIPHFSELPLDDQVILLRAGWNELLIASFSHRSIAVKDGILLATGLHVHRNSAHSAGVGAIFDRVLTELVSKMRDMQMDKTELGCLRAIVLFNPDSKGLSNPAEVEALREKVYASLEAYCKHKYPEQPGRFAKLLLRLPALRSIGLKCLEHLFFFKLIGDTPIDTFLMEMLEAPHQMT
In short: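 Measures exogenous chimeric NR-GAL4 activity in transfected HepG2 liver cells after 24 h of dosing. Induced reporter mRNA was detected by RT-PCR with capillary electrophoresis, and gain of signal was analysed against DMSO.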

[19] = molecular target: human Vitamin D Receptor (VDR), VDR (gene 7421) (UniProt P11473); assay: ATG_VDR_TRANS: Attagene TRANS-FACTORIAL HepG2 Assay for human Vitamin D Receptor (VDR) (AID 2283022; active = hit-call score of the fitted dose curve at least 0.9, where 1 is the maximum)
Chain of human Vitamin D Receptor (VDR), VDR (gene 7421) (P11473 whole entry, looked up): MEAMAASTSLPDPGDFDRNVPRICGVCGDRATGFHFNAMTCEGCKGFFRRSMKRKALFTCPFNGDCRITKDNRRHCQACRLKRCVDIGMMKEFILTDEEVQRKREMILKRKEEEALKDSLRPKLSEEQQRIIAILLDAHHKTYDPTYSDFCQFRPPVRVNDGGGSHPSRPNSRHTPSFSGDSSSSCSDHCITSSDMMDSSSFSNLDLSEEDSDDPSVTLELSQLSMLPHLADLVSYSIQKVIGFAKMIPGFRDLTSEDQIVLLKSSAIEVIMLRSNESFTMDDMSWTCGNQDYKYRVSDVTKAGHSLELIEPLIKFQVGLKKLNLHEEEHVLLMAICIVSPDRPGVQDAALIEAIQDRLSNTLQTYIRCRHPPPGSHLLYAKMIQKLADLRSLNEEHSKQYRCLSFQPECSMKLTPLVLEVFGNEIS
In short: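 Multiplexed TRANS reporter in HepG2; 24 h treatment; reporter mRNA by RT-PCR plus capillary electrophoresis; upregulation scored relative to DMSO.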

Measured: AC50

Chain of E-selectin (Homo sapiens) (P16581 whole entry, looked up): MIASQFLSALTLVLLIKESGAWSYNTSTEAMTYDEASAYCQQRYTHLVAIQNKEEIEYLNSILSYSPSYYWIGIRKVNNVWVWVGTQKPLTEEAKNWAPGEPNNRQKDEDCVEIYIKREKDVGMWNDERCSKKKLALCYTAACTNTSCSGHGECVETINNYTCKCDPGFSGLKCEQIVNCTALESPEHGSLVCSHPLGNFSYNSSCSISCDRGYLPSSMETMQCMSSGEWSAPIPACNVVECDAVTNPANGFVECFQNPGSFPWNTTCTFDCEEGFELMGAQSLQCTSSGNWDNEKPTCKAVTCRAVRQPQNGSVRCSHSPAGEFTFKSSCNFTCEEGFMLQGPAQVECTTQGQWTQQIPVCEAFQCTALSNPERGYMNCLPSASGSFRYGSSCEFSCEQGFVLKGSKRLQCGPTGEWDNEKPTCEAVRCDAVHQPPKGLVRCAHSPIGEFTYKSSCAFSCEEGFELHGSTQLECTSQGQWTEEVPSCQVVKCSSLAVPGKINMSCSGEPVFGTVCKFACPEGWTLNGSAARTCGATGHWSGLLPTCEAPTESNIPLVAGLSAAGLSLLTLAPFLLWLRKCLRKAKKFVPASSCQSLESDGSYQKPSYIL

CC(C)(O)c1cnn2c(-c3ccc(F)c(-c4c(F)cccc4C#N)c3)cnc2n1
active: [2] 31.6 µM | [3] 26.4 µM | [5] 30.4 µM | [6] 20 µM | [8] 30.4 µM | [10] 37.5 µM | [11] 36.2 µM | [12] 28.9 µM | [13] 29.6 µM | [14] 22.7 µM
inactive: [1] | [4] | [7] | [9] | [15]

CCCCOC(=O)c1ccccc1C(=O)OCc1ccccc1
active: [4] 11.8 µM
not listed: [1] | [12] | [17] | [18] | [19]
inactive: all other assays above

c1ccc(N=Nc2ccccc2)cc1
not listed: [12] | [16] | [17] | [18] | [19]
inactive: all other assays above

COc1cc(C=O)cc2c1[C@H](COC(N)=O)[C@]1(OC(C)=O)ON2C[C@H]2[C@@H]1N2C(C)=O
active: [3] 6.85 µM | [4] 3.22 µM | [6] 11.9 µM | [7] 29.2 µM | [8] 6.86 µM | [9] 3.3 µM | [10] 10.3 µM | [11] 3.37 µM | [12] 3.17 µM | [15] 1.14 µM
inactive: [17] | [14]

N#CC(Br)Br
not listed: [1] | [2] | [16] | [17] | [19]
inactive: all other assays above

Nc1ccc(Oc2ccc(N)cc2)cc1
not listed: [1] | [2] | [5] | [13] | [16] | [18] | [19]
inactive: all other assays above

CCCCC(CC)COC(=O)c1ccc(C(=O)OCC(CC)CCCC)c(C(=O)OCC(CC)CCCC)c1 (stereo not given)
not listed: [1] | [5] | [13] | [16] | [17] | [19]
inactive: all other assays above

CCCCCCCCn1sccc1=O
active: [3] 9.73 µM | [4] 8.07 µM | [6] 12.4 µM | [7] 11.6 µM | [8] 20.8 µM | [9] 15.1 µM | [10] 12.9 µM | [13] 12.8 µM | [14] 5.76 µM | [15] 10.5 µM
inactive: [17]

CC(C)(C)OOC(C)(C)CCC(C)(C)OOC(C)(C)C
active: [16] 16.4 µM
not listed: [11] | [17] | [19]
inactive: all other assays above

Cc1ccc([N+](=O)[O-])cc1
not listed: [1] | [12] | [17] | [18] | [19]
inactive: all other assays above

Brc1ccc(Oc2ccccc2)cc1
active: [16] 69.7 µM | [8] 28.9 µM
not listed: [1] | [5] | [13] | [17] | [18] | [19]
inactive: all other assays above

CCOc1cccc(C2(N3CCN(c4ccccc4)CC3)CCC(C)CC2)c1 (stereo not given)
not listed: [1] | [2] | [5] | [13] | [16] | [18] | [19]
inactive: all other assays above

O=[N+]([O-])c1ccc(Oc2ccc(Cl)cc2Cl)cc1
inactive: [18] | [16] | [2] | [7] | [9] | [14] | [15]
active: [1] 20 µM | [3] 27.8 µM | [4] 10.3 µM | [5] 30.5 µM | [6] 20 µM | [8] 31.2 µM | [10] 39 µM

CC(C)(OOC(C)(C)c1ccccc1)c1ccccc1
active: [3] 15.8 µM | [4] 26.5 µM | [6] 29.8 µM | [7] 29.3 µM | [8] 36.5 µM | [9] 11.4 µM | [10] 37.5 µM | [12] 32.3 µM
inactive: [17] | [2] | [14] | [15]

CCCCCCCCOC(=O)c1ccc(C(=O)OCCCCCCCC)c(C(=O)OCCCCCCCC)c1
active: [16] 65.4 µM
not listed: [5] | [12] | [13] | [17] | [18] | [19]
inactive: all other assays above

c1ccc2c(c1)-c1cccc3cccc-2c13
not listed: [11] | [16] | [17] | [18]
inactive: all other assays above

O=[N+]([O-])C(Br)(CO)CO
active: [3] 30.5 µM | [4] 28.9 µM | [6] 35.8 µM | [7] 34.9 µM | [8] 15.3 µM | [10] 37.5 µM | [12] 20 µM | [15] 31.7 µM
inactive: [17] | [9] | [13] | [14]

Cc1cc(N=Nc2ccccc2C)ccc1N
active: [3] 10.8 µM | [6] 20 µM | [8] 11.1 µM | [10] 39 µM | [14] 3 µM | [15] 1.95 µM
not listed: [5] | [11] | [12] | [17] | [19]
inactive: all other assays above
